TRPM1 prom inh – reduces MITF-dependent TRPM1 promoter luciferase signal. AID 488899. inhibition, % at 12.5 µM. SK-MEL-5 TRPM1 promoter luciferase, 24 h. 330,000 tested, 0.83% active;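 active means mean inhibition across replicates of 60% or more, whatever share of single replicates reaches that level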
PAX8 inh HTS – lowers PAX8-driven luciferase in RMG-I cells; RMG-I TPO-luciferase reporter, SteadyGlo, 24 h; inhibition, % at 12.6 µM; 360,000 tested, 1.2% active;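 active means mean replicate inhibition at least 60% with every replicate also reaching 60%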;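 further: luciferase light reporting Pax8 driven TPO promoter activity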
esBAF inh – blocks esBAF chromatin remodeling in mouse ES cells | 350,000 tested, 2% active | Bmi1-luciferase knock-in reporter, 24 h; 100% = twice the neutral-well signal | reporter increase, % at 12.5 µM; in the data active means activation above about 40%;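 further: a rise in the Bmi1 reporter signal indicates esBAF inhibition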
Wnt act – activators of Wnt/beta-catenin signaling; activation, % at 9.35 µM; 300,000 tested, 1.2% active; AID 743398; Wnt/beta-catenin reporter cell assay, activator, plate reader; in the data active means activation above about 30%, passing the limit was not always enough
EWS-Fli inh – EWS/Fli transcriptional activity inhibition; A673 NR0B1-luciferase reporter, viability-normalised; inhibition, % at 12.6 µM; 350,000 tested, 0.67% active;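 active means mean inhibition of at least 50% after viability correction, with every replicate also passing that limit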;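 further: firefly luciferase signal divided by Alamar Blue viability fluorescence both relative to DMSO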
MITF act – increases MITF-driven TRPM1 promoter luciferase signal; SK-MEL-5 TRPM1-promoter luciferase, 24 h; % of positive control, neutral wells = 0; activation, % at 12.5 µM; 300,000 tested, 0.75% active;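 active means mean activation of at least 80% with every replicate also reaching 80%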
Numbers stand for hits; – = inactive; ? = inconclusive; · = no result shown. Rows were chosen to be rich in hits. Some 4% of all compounds tested hit in one or more screens of this group.

SMILES	TRPM1 prom inh	PAX8 inh HTS	esBAF inh	Wnt act	EWS-Fli inh	MITF act
CN1CCN(C(=O)C[C@H]2CC[C@H]3[C@@H](COC[C@H](O)CN3C(=O)Cc3ccccc3)O2)CC1	·	–	–	·	–	·
COCCCN(C(=O)c1ccccc1)c1nc(-c2ccc(OC)cc2)cs1	–	–	–	–	–	·
Cc1noc(C)c1S(=O)(=O)Nc1ccc2c(c1)C(=O)N([C@@H](C)CO)C[C@H](C)[C@@H](CN(C)S(=O)(=O)c1c(C)noc1C)OCCCC[C@H](C)O2	·	–	–	·	–	·
Cc1cc(S(=O)(=O)c2ccc([N+](=O)[O-])cn2)ccc1Br	90.0	85.9	·	–	–	–
C[C@@H]1CCCCO[C@H](CN(C)Cc2ccc(C(F)(F)F)cc2)[C@@H](C)CN([C@H](C)CO)C(=O)c2cc(NC(=O)Nc3ccc(F)cc3)ccc2O1	·	–	–	·	–	·
CCCOc1ccc(/C=N/NC(=O)CSCc2ccc([N+](=O)[O-])cc2)cc1OCC	–	83	·	–	–	–
Cc1ccc(S(=O)(=O)CCC(=O)Nc2sccc2C(N)=O)cc1	–	–	–	–	–	–
CCCNC(=O)C[C@@H]1CC[C@@H]2[C@H](COc3ccc(NC(=O)c4cccc(Cl)c4)cc3C(=O)N2C)O1	·	–	–	·	–	·
C(=N\Nc1ncnc2nc[nH]c12)/c1cccs1	–	–	–	61	–	–
CCSc1nnc(Nc2ccc(C)cc2)s1	–	·	83	·	·	89
CCN1CCN(Cc2c(O)ccc3c2O/C(=C\C=C\c2ccccc2)C3=O)CC1	–	–	–	–	–	–
CO[C@H]1CN(C)C(=O)c2cc(NC(=O)Nc3ccccc3)ccc2OC[C@@H](C)N(C(=O)CC2CC2)C[C@@H]1C	·	–	–	·	–	·
CCCc1cc(-c2ccc3c(c2)COc2c4ccccc4nn2-3)on1	–	–	–	35.5	–	?
O=C(CCl)N=c1sccn1Cc1cccc2ccccc12	–	111	·	–	–	–
O=C(Nc1cccc(-c2cn3c(n2)SCC3)c1)c1ccc2ccccc2n1	–	–	60	41	–	–
COC(=O)C[C@H]1CC[C@@H]2[C@@H](COc3ccc(NC(=O)Nc4cccc(Cl)c4)cc3C(=O)N2C)O1	·	–	–	·	–	·
C/C=C/c1ccc2c(c1)O[C@H](CN(C)Cc1cccc(F)c1)[C@@H](C)CN([C@H](C)CO)S2(=O)=O	·	·	–	·	–	·
OC[C@H]1[C@@H](c2ccc(-c3cccnc3)cc2)[C@@H]2CN(CC3CCOCC3)CCCCN12	·	–	·	·	–	·
C[C@H](CO)N1C[C@H](C)[C@H](CN(C)S(=O)(=O)c2ccc(Cl)cc2)OCCCC[C@H](C)Oc2ccc(NS(=O)(=O)c3cccs3)cc2C1=O	·	67	–	·	–	·
Cc1cc(N(C)C)ccc1N=Nc1ccc2ncccc2c1	–	–	–	42	–	–
C[C@@H]1CCCCO[C@@H](CN(C)Cc2ccc(C(F)(F)F)cc2)[C@H](C)CN([C@@H](C)CO)C(=O)c2cc(NC(=O)c3ccccc3)ccc2O1	·	–	–	·	–	·
Cc1ccc(NC(=O)COc2ccccc2C=O)cc1Cl	–	–	47	–	–	–
O=C(Nc1cccnc1)c1cc(-c2ccc(Cl)c(Cl)c2)on1	–	–	–	–	–	–
Cc1cc(C)cc(NC(=O)CCn2cnc3cc(C)c(C)cc32)c1	–	–	·	38	–	–
C[C@@H]1CN([C@H](C)CO)C(=O)c2cc(N(C)C)ccc2O[C@@H]1CN(C)Cc1ccc(C(=O)Nc2ccccc2N)cc1	·	–	–	·	73.9	·
CCOC(=O)c1csc(NC(=O)c2ccc(OCC)cc2)n1	–	–	·	–	53.4	–
COc1ccc(S(=O)(=O)N(C)C[C@H]2OCCCC[C@H](C)Oc3ccc(NS(=O)(=O)c4ccc(Cl)cc4)cc3C(=O)N([C@@H](C)CO)C[C@@H]2C)cc1	·	–	·	·	–	·
CCCNC(=O)N1CC2(CCN(C(=O)c3cnccn3)CC2)c2c([nH]c3cc(OC)ccc23)[C@H]1CO	·	·	·	·	–	·
COc1ccccc1/C=N/N1C(=O)C2C3C=CC(CC3)C2C1=O (stereo not drawn)	–	–	–	–	–	–
CN(C)CCCNC(=O)c1cc2sc3ccccc3c2s1	–	–	·	–	–	–

Assay outcomes from PubChem BioAssay.
